Test systems include SK-MEL-2 melanoma; EKVX NSCLC; SN12C renal; UO-31 renal; TK-10 renal; ACHN renal; CAKI-1 renal; A498 renal; CCRF-CEM leukemia; MOLT-4 leukemia; SR leukemia; OVCAR-8 ovarian; OVCAR-5 ovarian; OVCAR-4 ovarian; SK-OV-3 ovarian; IGROV1 ovarian; OVCAR-3 ovarian; NCI/ADR-RES ovarian; RPMI-8226 leukemia; HS 578T breast.
Holding throughout (experiment): NCI-60 one-dose screen, 48 h (100 = growth as untreated, 0 = no growth, -100 = all killed)
Details in all cases: 10 µM unless noted

The panel holds about 83,000 compounds, 20% with a hit somewhere; the sample as a whole holds those more often.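 Compound tested at a single concentration for 48 hours in 96-well plates; a percent growth value below 10 was scored as active.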 A number with no mark means an inactive call. Calls of active or inactive are those of the source.

For the molecule `CCCCOc1nc2ccc(Cl)cc2cc1/C=C/C(=O)/C=C1/CC(c2cc3cc(Cl)ccc3nc2OCCCC)Nc2ccccc2N1` (stereo not given), the growth in the experiment with SK-MEL-2 melanoma is 102%; in the experiment on EKVX NSCLC it was 78.6%; with SN12C renal, 91.8%; with UO-31 renal, 77.4%; with TK-10 renal it was 113%; in the experiment with ACHN renal, 92.7%. Further, the growth was 81.9% in the experiment on CAKI-1 renal; 102% in the experiment with A498 renal; 101% in the experiment on CCRF-CEM leukemia; 100% in the experiment on MOLT-4 leukemia; 91.2% in the experiment on SR leukemia; 101% in the experiment with OVCAR-8 ovarian. The growth in the experiment on OVCAR-5 ovarian is 93.8%; in the experiment with OVCAR-4 ovarian, 101%; with SK-OV-3 ovarian, 86.1%; in the experiment on IGROV1 ovarian, 67.2%; in the experiment with OVCAR-3 ovarian, 102%; in the experiment on NCI/ADR-RES ovarian, 98.3%.
Take `C=CC(=O)Nc1cccc(C)c1Nc1cc(-c2cccnc2Cc2c(C)c(OC)cc(OC)c2C)ncn1`: the growth was -29% (active) with SK-MEL-2 melanoma; 82.1% in the experiment on EKVX NSCLC; 30.1% in the experiment on SN12C renal; 51% in the experiment on UO-31 renal; -8.59% (active) with TK-10 renal; 29.7% in the experiment with ACHN renal. The growth in the experiment on CAKI-1 renal was 36.4%; with A498 renal it was -4.92% (active); with CCRF-CEM leukemia, -0.444% (active); in the experiment on MOLT-4 leukemia, -7.26% (active); with RPMI-8226 leukemia it was -24.1% (active); with OVCAR-8 ovarian, 3.17% (active). The growth with OVCAR-5 ovarian was 57.5%; in the experiment with OVCAR-4 ovarian, 41.9%; in the experiment with SK-OV-3 ovarian it was 28.7%; in the experiment with IGROV1 ovarian, 42.6%; in the experiment with OVCAR-3 ovarian, 0.807% (active); in the experiment on HS 578T breast it was 29.6%. The growth with NCI/ADR-RES ovarian was 35.3%.
In the case of `Cn1cc(Nc2nccc(-c3ccc(N4CCCC4)c(C#N)c3)n2)cn1`, the growth was 3.95% (active) with SK-MEL-2 melanoma; 57% with EKVX NSCLC; 44.9% in the experiment with SN12C renal; 31.9% in the experiment with UO-31 renal; 40.7% in the experiment on TK-10 renal; 26.7% in the experiment on ACHN renal. In addition, the growth in the experiment on CAKI-1 renal is 16.7%; with A498 renal, 48%; in the experiment with CCRF-CEM leukemia, 34%; in the experiment with MOLT-4 leukemia it was 17.2%; with RPMI-8226 leukemia it was 27.1%; in the experiment with OVCAR-8 ovarian, 47.3%. The growth in the experiment with OVCAR-5 ovarian was 88%; with OVCAR-4 ovarian, 53.7%; in the experiment with SK-OV-3 ovarian, 18.4%; in the experiment on IGROV1 ovarian, 25.3%; in the experiment on OVCAR-3 ovarian, 32.1%; with HS 578T breast it was 32.5%. The growth in the experiment with NCI/ADR-RES ovarian was 42.2%.
On to `COc1ccc(OC)c(C(=O)Nc2cccc(-c3cc(=O)c4ccccc4o3)c2)c1`, for which the growth in the experiment on SK-MEL-2 melanoma was 98.2%; in the experiment with EKVX NSCLC it was 90.5%; with SN12C renal, 82.6%; in the experiment with UO-31 renal, 95.2%; with TK-10 renal, 88%; in the experiment on ACHN renal it was 84.7%. The growth is 79.4% with CAKI-1 renal; 92.4% in the experiment on A498 renal; 86.5% with CCRF-CEM leukemia; 86.3% in the experiment with MOLT-4 leukemia; 80% with SR leukemia; 63.3% in the experiment on OVCAR-8 ovarian. The growth with OVCAR-5 ovarian is 95.4%; in the experiment on OVCAR-4 ovarian, 73.3%; with SK-OV-3 ovarian it was 52.6%; with IGROV1 ovarian, 104%; with OVCAR-3 ovarian, 110%; in the experiment on NCI/ADR-RES ovarian it was 80.2%.
For `COc1ccc(-n2sc(=O)n(Cc3ccc(COC(=O)C(C)c4ccc(CC(C)C)cc4)cc3)c2=O)cc1` (stereo not given), the growth is 89.7% in the experiment with SK-MEL-2 melanoma; 77.4% with EKVX NSCLC; 23.4% with SN12C renal; -6.91% (active) in the experiment with UO-31 renal; 10.1% in the experiment on TK-10 renal; -44.4% (active) with ACHN renal. The growth in the experiment with CAKI-1 renal is 30.9%; in the experiment on A498 renal it was 83.3%; in the experiment on CCRF-CEM leukemia, -22.2% (active); in the experiment with MOLT-4 leukemia, -18.3% (active); in the experiment with SR leukemia, -27.4% (active); with OVCAR-8 ovarian, 50.1%. Also, the growth in the experiment on OVCAR-5 ovarian is 63.6%; in the experiment on OVCAR-4 ovarian, 18.3%; in the experiment on SK-OV-3 ovarian, 96.1%; in the experiment with IGROV1 ovarian, 42.5%; in the experiment on OVCAR-3 ovarian, -67.3% (active); in the experiment with NCI/ADR-RES ovarian, 76.7%.
Take `CCCCN(Cc1ccc(C(=O)NO)cc1)C(=O)Nc1ccc(OCCCCCCCCCn2cc(CCCCC(=O)N[C@H](C(=O)N3C[C@H](O)C[C@H]3C(=O)NCc3ccc(-c4scnc4C)cc3)C(C)(C)C)nn2)cc1`: the growth in the experiment with SK-MEL-2 melanoma was 90.6%; with EKVX NSCLC, 72.1%; with SN12C renal, 31%; with UO-31 renal it was 70.8%; in the experiment on TK-10 renal it was 87.6%; in the experiment with ACHN renal, 105%. The growth in the experiment with CAKI-1 renal was 61.7%; in the experiment with A498 renal, 66.5%; with CCRF-CEM leukemia, 13%; in the experiment on MOLT-4 leukemia, 14.5%; in the experiment with SR leukemia it was 12.9%; in the experiment with OVCAR-8 ovarian it was 50.3%. Further, the growth in the experiment with OVCAR-5 ovarian is 96.8%; in the experiment on OVCAR-4 ovarian, 49.3%; in the experiment with SK-OV-3 ovarian it was 53.9%; in the experiment on IGROV1 ovarian, 16.8%; with OVCAR-3 ovarian, 3.45% (active); in the experiment with HS 578T breast, 40.8%. Moreover, in the experiment on NCI/ADR-RES ovarian, the growth is 97.3%.
Turning to `CN(CCCCCCCCNc1ccnc2ccccc12)Cc1ccc(-c2ccc(-c3ccc(C#N)cc3)s2)cc1`, the growth was -63.9% (active) in the experiment with SK-MEL-2 melanoma; -14.3% (active) with EKVX NSCLC; -78% (active) in the experiment with SN12C renal; -92.4% (active) in the experiment with UO-31 renal; -50.1% (active) in the experiment with TK-10 renal; -93.6% (active) with ACHN renal. Also, the growth in the experiment on CAKI-1 renal was -86.5% (active); with A498 renal, 50.2%; with CCRF-CEM leukemia, -11.3% (active); in the experiment with MOLT-4 leukemia, -32.9% (active); in the experiment on RPMI-8226 leukemia it was -44.4% (active); in the experiment on OVCAR-8 ovarian, -52.5% (active). The growth with OVCAR-5 ovarian is -40.6% (active); with OVCAR-4 ovarian, -57.9% (active); with SK-OV-3 ovarian, -72.6% (active); with IGROV1 ovarian, -86.4% (active); in the experiment with OVCAR-3 ovarian, -79.1% (active); with HS 578T breast, -36.6% (active). Besides, the growth with NCI/ADR-RES ovarian was -68.3% (active).
In the case of `COc1ccc(/C(C)=C(\c2ccc(Cl)cc2)c2ccc(OCCN3CCCCC3)cc2)cc1F`, the growth in the experiment on SK-MEL-2 melanoma was 64.1%; in the experiment with EKVX NSCLC it was 47.7%; in the experiment with SN12C renal, 47.4%; with UO-31 renal, 11.6%; in the experiment with TK-10 renal, 68.7%; in the experiment with ACHN renal, 59.2%. Also, the growth with CAKI-1 renal is 17.8%; in the experiment with A498 renal, 76%; in the experiment with CCRF-CEM leukemia, 31%; with MOLT-4 leukemia it was 23.8%; in the experiment on SR leukemia, -25.2% (active); in the experiment on OVCAR-8 ovarian, 59.5%. In addition, the growth with OVCAR-5 ovarian is 51.5%; with OVCAR-4 ovarian, 29.1%; in the experiment on SK-OV-3 ovarian, 63%; in the experiment with IGROV1 ovarian, 46.2%; with OVCAR-3 ovarian it was 51%; in the experiment on HS 578T breast, 35%. For the same molecule, the growth with NCI/ADR-RES ovarian is 63%.
Turning to `C#CC[C@H](N)C(=O)O`, the growth with SK-MEL-2 melanoma is 110% [20 µM]; with EKVX NSCLC, 106% [20 µM]; in the experiment with SN12C renal it was 98.2% [20 µM]; in the experiment with UO-31 renal, 86.1% [20 µM]; with TK-10 renal, 87.7% [20 µM]; in the experiment on ACHN renal, 107% [20 µM]. In addition, the growth in the experiment with CAKI-1 renal was 91.1% [20 µM]; in the experiment with A498 renal, 105% [20 µM]; in the experiment with CCRF-CEM leukemia it was 98.6% [20 µM]; in the experiment with MOLT-4 leukemia, 102% [20 µM]; with RPMI-8226 leukemia, 106% [20 µM]; with OVCAR-8 ovarian, 99.2% [20 µM]. In addition, the growth in the experiment on OVCAR-5 ovarian was 93.2% [20 µM]; in the experiment on OVCAR-4 ovarian, 107% [20 µM]; in the experiment on SK-OV-3 ovarian it was 105% [20 µM]; in the experiment on IGROV1 ovarian, 106% [20 µM]; in the experiment on OVCAR-3 ovarian, 111% [20 µM]; in the experiment with HS 578T breast it was 111% [20 µM]. In the experiment on NCI/ADR-RES ovarian, the growth was 108% [20 µM].
As to `COc1ccc(/C=N/NC(=O)Cn2c(-c3ccc(S(C)(=O)=O)cc3)nc3cc(Cl)ccc32)cc1`, the growth in the experiment on SK-MEL-2 melanoma was 21.2%; with EKVX NSCLC it was 25.3%; in the experiment with SN12C renal, 27.3%; in the experiment with UO-31 renal it was 43.2%; with TK-10 renal, 36.8%; with ACHN renal it was 30.3%. Also, the growth was 42% in the experiment on CAKI-1 renal; 21.4% in the experiment on A498 renal; 1.56% (active) with CCRF-CEM leukemia; 12.9% with MOLT-4 leukemia; 9.21% (active) in the experiment with RPMI-8226 leukemia; 19.7% in the experiment on OVCAR-8 ovarian. Besides, the growth in the experiment with OVCAR-5 ovarian is 36.8%; with OVCAR-4 ovarian, 55.5%; with SK-OV-3 ovarian, 12.6%; with IGROV1 ovarian, 33.3%; with OVCAR-3 ovarian, -1.53% (active); in the experiment on HS 578T breast it was 36.8%. In addition, the growth in the experiment with NCI/ADR-RES ovarian was 5.86% (active).
Consider `CC(C)OC(=O)OCOP(=O)(OCOC(=O)OC(C)C)C1CCCN(O)C1=O` (stereo not given), for which the growth in the experiment with SK-MEL-2 melanoma was 28.5%; with EKVX NSCLC, 47.8%; in the experiment on SN12C renal, 5.75% (active); with UO-31 renal, 9.98% (active); in the experiment on TK-10 renal, 2.39% (active); in the experiment on ACHN renal, 26.9%. In addition, the growth in the experiment with CAKI-1 renal is 25.1%; in the experiment on A498 renal, 1.16% (active); with CCRF-CEM leukemia, 10%; in the experiment with MOLT-4 leukemia, 22.5%; with RPMI-8226 leukemia, 11.8%; with OVCAR-5 ovarian, 73.4%. Further, the growth in the experiment on OVCAR-4 ovarian was 36%; in the experiment with SK-OV-3 ovarian, 5.92% (active); in the experiment with IGROV1 ovarian it was 9.36% (active); in the experiment on OVCAR-3 ovarian it was 33.5%; in the experiment on HS 578T breast it was 7.77% (active); with NCI/ADR-RES ovarian, 39.2%.

The record behind these values is PubChem BioAssay (NCI).
